Experimental data from the supplement of paper PMC7801607.

Key:
CHO = assay: % viability of CHO cells (MTT); higher = less toxic; settings: 48 h
How it was run: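 CHO cells were seeded at 10^6 cells/well in 200 µL and left overnight to attach. The medium was then replaced with fresh medium containing compound at 2 or 20 µM for 48 h. Survival was read colorimetrically with the tetrazolium (MTT) assay. Percent viability was expressed relative to untreated cells.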

HepG2-A16-CD81 = assay: % inhibition of HepG2 viability (CellTiter-Glo); higher = more toxic; settings: 5 µM
[1] = system: Plasmodium falciparum NF54 stage IV/V gametocytes; assay: % inhibition of gametocyte viability (PrestoBlue); higher = more inhibition; settings: 48 h
How it was run: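 Stage IV/V NF54 gametocytes (2% gametocytaemia, 5% haematocrit, 100 µL/well) were exposed to compound at 1 or 5 µM. Incubation was 48 h at 37 °C, stationary and hypoxic, followed by 10 µL PrestoBlue for 2 h. Fluorescence at 612 nm was read on 70 µL of transferred supernatant. Percent inhibition of gametocyte viability was normalised to DMSO and kill controls from a single run.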

[2] = system: Plasmodium falciparum NF54 asexual blood stage; assay: % inhibition of asexual blood stage proliferation (pLDH); higher = more inhibition; settings: 72 h
How it was run: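 Plasmodium falciparum NF54 ring-stage cultures (1% haematocrit, 2% parasitaemia) were exposed to compound at 2 or 20 µM in 96-well plates. Incubation was 72 h at 37 °C under 4% CO2, 3% O2 and 93% N2. Survival was read colorimetrically at 620 nm with the parasite lactate dehydrogenase assay. Percent inhibition of asexual proliferation was normalised to DMSO and kill controls, and the screen was run on two separate occasions.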

[3] = system: Plasmodium falciparum NF54 stage IV/V gametocytes; assay: % inhibition of gametocyte viability (ATP bioluminescence); higher = more inhibition; settings: 24 h
How it was run: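 In 96-well plates, compound at 1 or 5 µM was added to 30,000 density-gradient-enriched stage IV/V NF54 gametocytes per well and incubated for 24 h at 37 °C. ATP readout used the Promega BacTiter Glo bioluminescence system. Percent inhibition of gametocyte viability comes from a single run, normalised to control wells.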

[4] = system: Plasmodium falciparum NF54 stage IV/V gametocytes; assay: % inhibition of gametocyte viability (luciferase reporter); higher = more inhibition; settings: 48 h
How it was run: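 Percent inhibition came from luminescence and was normalised to controls in a single run. Gametocytes (stage IV/V, NF54-Pfs16-GFP-Luc line, 2% gametocytaemia, 2% haematocrit) were treated with compound at 1 or 5 µM and incubated for 48 h at 37 °C without agitation under hypoxia. Readings used 30 µL lysate with 30 µL Promega luciferin substrate on a GloMax-Multi+ reader, integrating for 10 s.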

[5] = system: Plasmodium berghei ANKA liver stage in HepG2-A16-CD81; assay: % inhibition of liver stage parasite viability (luciferase); higher = more inhibition; settings: 5 µM; 48 h
Protocol: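 Single-concentration screen of the MMV Pandemic Response Box. P. falciparum NF54 asexual blood stages: pLDH assay, 72 h at 37 °C, 2 and 20 µM, n=2. Stage IV/V gametocytes (NF54): luciferase reporter (NF54-Pfs16-GFP-Luc, 48 h), ATP bioluminescence (24 h) and PrestoBlue (48 h) at 1 and 5 µM, n=1. P. berghei liver stage (luciferase in HepG2-A16-CD81, 48 h post infection) at 5 µM, n=4. All normalised to DMSO and kill controls as % inhibition.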
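Wherever % inhibition of HepG2 viability (CellTiter-Glo) is given: HepG2-A16-CD81 hepatoma cells plated as in the liver-stage assay but without sporozoites, with DMSO wells as negative and 25 µM puromycin as positive control.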

| SMILES | % viability of CHO cells (CHO; 2 µM) | % viability of CHO cells (CHO; 20 µM) | % inhibition of HepG2 viability (HepG2-A16-CD81) | % inhibition of gametocyte viability ([1]; 1 µM) | % inhibition of gametocyte viability ([1]; 5 µM) | % inhibition of asexual blood stage proliferation ([2]; 2 µM) | % inhibition of asexual blood stage proliferation ([2]; 20 µM) | % inhibition of gametocyte viability ([3]; 1 µM) | % inhibition of gametocyte viability ([3]; 5 µM) | % inhibition of gametocyte viability ([4]; 1 µM) | % inhibition of gametocyte viability ([4]; 5 µM) | % inhibition of liver stage parasite viability [5] |
| --- | --- | --- | --- | --- | --- | --- | --- | --- | --- | --- | --- | --- |
| CCc1cc(CCCOc2c(C)cc(-c3noc(C(F)(F)F)n3)cc2C)on1 | 92.1% | 110% | -0.702% | < 0% | < 0% | 40.1% | 94.3% | 7.22% | 9.64% | 8.61% | 13.1% | 28.7% |
| Clc1cc(Cl)c2c(c1)CCc1ccccc1C2n1ccnc1 (centres undefined) | 100% | 76.3% | 26.4% | 64.7% | 76.1% | 94.1% | 89.5% | 25.2% | 75.4% | < 0% | 81.4% | 53.2% |
| CO/N=C(\C(=O)N[C@@H]1C(=O)N2C(C(=O)OCOC(=O)C(C)(C)C)=C(/C=C\c3scnc3C)CS[C@H]12)c1csc(N)n1 | 146% | 60.3% | -3.45% | < 0% | 1.37% | 7.74% | 37.7% | 0.449% | 5.98% | < 0% | 22.6% | 34% |
| COc1cc(Cc2cnc(N)nc2N)c2c(c1OC)OC(C1CC1)C=C2 (centres undefined) | 103% | 67.7% | -4.44% | 36.3% | 6.68% | 13% | 34% | 1.06% | < 0% | 35.9% | 1.69% | 56.5% |
| O=C(O)/C=C/C=C/c1cccc(Oc2cc(Cl)cc(Cl)c2)c1 | 97.3% | 110% | -6% | < 0% | < 0% | 30.7% | 41.4% | 3.95% | 2.02% | 9.35% | 0.936% | 28.9% |
| O=C(Nc1ccc(N2CCN(C(=O)c3ccccc3)CC2)cc1)c1ccc2c(c1)OCO2 | 114% | 113% | 38.8% | 5.65% | < 0% | 62.9% | 44.8% | 0.482% | < 0% | 9.21% | < 0% | 33.5% |
| COc1ccc2sc3c(c2c1)NC(C)CNC3=O (centres undefined) | 97.2% | 115% | 33.6% | < 0% | < 0% | 38.3% | 40.7% | < 0% | < 0% | 0.316% | < 0% | -51.9% |
| CC[N+]1(C/C2=C/CCCCCC2)CCC(NC(=O)C2c3cc(Cl)ccc3Oc3ccc(Cl)cc32)CC1 (centres undefined) | 100% | 75.9% | 7.74% | < 0% | 41.9% | 21.8% | 101% | < 0% | 44% | 7.3% | 34% | 6.03% |
| CC(C)C(=O)N[C@H]1[C@H]([C@H](O)[C@H](O)CO)OC(C(=O)O)=C[C@@H]1N=[N+]=[N-] | 91.9% | 113% | 5.84% | < 0% | 14.9% | 9.36% | 29.6% | 1.53% | < 0% | < 0% | < 0% | 10.3% |
| CCOC(=O)/C=C/[C@H](C[C@@H]1CCNC1=O)NC(=O)[C@@H](CC(=O)[C@@H](NC(=O)c1cc(C)on1)C(C)C)Cc1ccc(F)cc1 | 124% | 129% | 2.38% | 27.5% | 17.3% | 16.3% | 53.7% | 4.33% | < 0% | 1.29% | 10.2% | -3.33% |
| Nc1nc(O)c2ncn(COC(CO)CO)c2n1 | 83.5% | 59.2% | 3.01% | < 0% | < 0% | 6.2% | 41.8% | < 0% | 0.568% | 7.58% | < 0% | 7.49% |
| CC#C[C@]1(O)CC[C@H]2[C@@H]3CCC4=CC(=O)CCC4=C3[C@@H](c3ccc(N(C)C)cc3)C[C@@]21C | 89.5% | 130% | 0.01% | < 0% | < 0% | 15.1% | 53.8% | < 0% | < 0% | 2.32% | < 0% | 15.2% |
| COc1ccc(OCc2ccc(COc3c(Cl)cccc3Cl)cc2)c(Cl)c1 | 99.5% | 100% | -5.86% | < 0% | < 0% | 21.2% | 68.1% | 4.45% | < 0% | < 0% | < 0% | 33.2% |
| Nc1nc(N)c2c(Sc3ccccc3)cccc2n1 | 107% | 100% | 13.7% | < 0% | 4.25% | 47.8% | 77.9% | < 0% | 2.83% | < 0% | < 0% | 48.9% |
| Cc1cc(Nc2ccc(F)cc2)nc(SCc2nc3ccccc3[nH]2)n1 | 91.4% | 101% | 4.62% | 19% | 32.7% | -9.36% | -3.55% | 1.25% | 33.8% | < 0% | < 0% | 25.6% |
| CN(C)c1[nH]c(=O)ncc1F | 111% | 104% | 11.9% | < 0% | < 0% | -4.48% | 8.8% | 2.44% | < 0% | < 0% | < 0% | 26.1% |
| O=c1nc(N2CCN(CC3CCCCC3)CC2)sc2c([N+](=O)[O-])cc(C(F)(F)F)cc12 | 95.8% | 112% | 7.83% | < 0% | 4.32% | 37% | 107% | < 0% | < 0% | 8.82% | < 0% | 33.1% |
